Inconclusive results are not listed. Where a call stands in place of a potency, no number is given. Activity calls are given as the source filed them. Calls come from the whole dose curve; as a rule, active = well fitted inhibition curve with a large enough effect; inconclusive = small, poorly fitted or top-dose-only effect; inactive = no such curve, though single readings can be large or run the other way.
Potency is the fitted concentration of half-maximal effect.

The first assay concerns the target Retinaldehyde dehydrogenase 3 (Homo sapiens) (UniProt P47895). Briefly: qHTS for Inhibitors of the Aldehyde Dehydrogenase Family (ALDH1A3) Confirmatory screens (AID 2061311). Note: nearly all actives have a fitted effect of over 60% in size. The note with it: ALDH inhibition qHTS; series mostly up to 46 µM.
Take `CN1Cc2nc(Nc3ccc(C(F)(F)F)cc3)ccc2OCC1=O`: the Potency was 15.8 µM (active). As to `O=C(CCc1ccccc1)Nc1ccc([C@@H](O)[C@H]2COCC(=O)N2Cc2ccncc2)cc1`, the Potency entry is “inactive”.

`N#Cc1cccc(C(=O)Nc2ccc3c(N4CCOCC4)ncnc3c2)c1`: the Potency result was “inactive”. With `Cc1ccc(NC(=O)CSc2nc3ncccc3[nH]2)cc1F`, the Potency entry is “inactive”. The same measure, in the same setting: the result for `COc1ccc(C2(C(=O)NCc3ccccc3)CCOCC2)cc1` reads “inactive”; that for `CCc1nn2c(=O)c(S(=O)(=O)Nc3ccc(C)cc3C)c(C)nc2s1`, “inactive”. Turning to `Cc1ccc([S+](=O)([O-])c2nnn3c2nc(N2CCC(F)CC2)c2ccccc23)cc1`, the Potency entry is “inactive”. For `O=C(CSc1nc(-c2cccs2)nc2cc(=O)[nH]n12)Nc1cccc(C(F)(F)F)c1`, the Potency result is “inactive”. Take `CCOc1ccc(NC(=O)C(=O)NCCc2ccccc2)cc1`: the Potency result is “inactive”. Consider `Cc1ccc(N[S+](=O)([O-])c2cc3c(cc2N[C@@H](C)CO)NC(=O)CC3)cc1N[C@@H](C)CO`, for which the Potency was 14.2 µM (active). As to `O=C(Nc1ccccc1Cl)c1nc2cccnc2n(Cc2ccccc2)c1=O`, the Potency entry is “inactive”. Turning to `COc1ccc(-c2nnc3ccc(NCCc4ccccc4)nn23)nc1`, the Potency is 20 µM (active). In the case of `Cc1cc(C)n2nc(SCC(=O)Nc3ccccc3C)nc2n1`, the Potency result is “inactive”. For `CCn1nc(-c2cccc(-c3ccnn3C)c2)nc1N(C)C`, the Potency result was “inactive”. `N#Cc1ccccc1NC(=O)Cn1cnc2onc(-c3cccc(F)c3)c2c1=O`: the Potency entry is “inactive”. Turning to `Cc1ccc(Oc2nc3c(c(=O)n(Cc4ccccc4Cl)c(=O)n3C)n2C)cc1C`, the Potency result was “inactive”. For the compound `O=c1c2cnn(-c3ccc(Cl)cc3)c2ncn1Cc1cccc(C(F)(F)F)c1`, the Potency result is “inactive”. With `COc1ccc(NC(=O)N2CCC(CC(=O)NCc3ccccc3)C2)cc1OC` (stereo not given), the Potency result was “inactive”. The same measure, in the same setting: the same measure for `O=C(O)c1cc(Br)c(O)c2ncccc12`: “inactive”.

For `COCCNC(=O)c1cc(-c2ccc(OC)cc2)nc2c1c(C)nn2-c1ccccc1`, the Potency was 25.1 µM (active). As for `Fc1cccc(Cc2noc(-c3nc(-c4ccccc4)no3)n2)c1`, the Potency entry is “inactive”. With `CN(C)Cc1nnc(C2CC(NC(=O)c3ccc4scnc4c3)C2)n1C` (stereo not given), the Potency entry is “inactive”. Same read-out and setting: the same measure for `CC(=O)NC(c1ccco1)c1cc(Cl)c2ccccc2c1O` (stereo not given): 11.3 µM (active); for `CCCOc1ccc(C(=O)Nc2ccc(NC(=O)c3cccc(Cl)c3)cc2)cc1`: “inactive”. In the case of `O=[S+]([O-])(c1ccccc1)c1nnn2c1nc(N1CCC(F)CC1)c1ccccc12`, the Potency entry was “inactive”. `COc1ccc(OC)c(-c2cc(-c3cccs3)nc3c(C)noc23)c1`: the Potency is 12.6 µM (active). Still for that read-out and setting: the result for `OCc1ccc(-c2ccc3nnc(-c4ccccn4)n3n2)cc1` reads “inactive”; that for `CC[C@H]1CN(C(=O)Nc2cccc(OC)c2)CC[C@H]1CC(=O)NCc1ccccc1`, “inactive”.

On to `COc1ccc(C)cc1NC(=O)N1CCC(OC2CCN(Cc3ccccc3)CC2)CC1`, for which the Potency result is “inactive”. Regarding `Cc1nonc1OCCn1cc(-c2ccc(CO)o2)nn1`, the Potency result was “inactive”. Regarding `Cc1cc2ncc(C(=O)NCCc3ccccc3F)cn2n1`, the Potency result is “inactive”. For `Cn1c(Oc2cccc(Cl)c2)nc2c1c(=O)n(Cc1ccccc1Cl)c(=O)n2C`, the Potency was 31.6 µM (active). Take `O=C1Cc2cc(S(=O)(=O)N3CCN(c4ccccc4)CC3)ccc2N1`: the Potency result was “inactive”. Turning to `CCc1nn2c(=O)c(S(=O)(=O)Nc3cccc(F)c3)c(C)nc2s1`, the Potency entry is “inactive”. Regarding `COc1cccc(CCC(=O)NCc2nnc3c(-c4nc(C)no4)cccn23)c1`, the Potency result is “inactive”.

For the compound `COc1ccc(CC(=O)Nc2ccc([C@H]3OCC(=O)N(Cc4ccccc4)[C@@H]3CO)cc2)cc1`, the Potency entry is “inactive”. In the case of `O=S(=O)(c1ccccc1)c1nnn2c1nc(NC1CCCC1)c1ccccc12`, the Potency entry was “inactive”.

On to `CCC(=O)NC(C)c1cc(Cl)c2ccccc2c1O` (stereo not given), for which the Potency was 12.7 µM (active). Consider `COc1cccc(CNc2ccc(S(=O)(=O)Nc3ccc(N4CCNCC4)nc3)cc2)c1O`, for which the Potency is 15.9 µM (active).

In the case of `O=C(CN1CCN(c2ccc(Cl)cc2)CC1)Nc1ccc(F)c(F)c1`, the Potency entry was “inactive”.

The next assay concerns the target Retinal dehydrogenase 2 (Homo sapiens) (UniProt O94788). The experiment in a line: qHTS for Inhibitors of the Aldehyde Dehydrogenase Family (ALDH1A2) Confirmation screens (AID 2061314). Note: nearly all actives have a fitted effect of over 65% in size. The note with it: ALDH1A2 enzyme inhibition qHTS confirmation; series mostly up to 45.9 µM.
In the case of `CCc1nn2c(=O)c(S(=O)(=O)Nc3ccc(C)cc3C)c(C)nc2s1`, the Potency result is “inactive”. As to `Cc1ccc(N[S+](=O)([O-])c2cc3c(cc2N[C@@H](C)CO)NC(=O)CC3)cc1N[C@@H](C)CO`, the Potency was 2.83 µM (active). On the same count and under the same terms, the result for `O=C(O)c1cc(Br)c(O)c2ncccc12` reads 0.449 µM (active).

For the compound `CCC(=O)NC(C)c1cc(Cl)c2ccccc2c1O` (stereo not given), the Potency is 1.01 µM (active).

As to `COc1cccc(CNc2ccc(S(=O)(=O)Nc3ccc(N4CCNCC4)nc3)cc2)c1O`, the Potency was 22.5 µM (active).

The values above are taken from PubChem BioAssay (NCATS).
